To fix the notation:
B1: uchl1_122_7432 (protein)
chain: AETVTVIVPKEAAPIIVEVLKEVMAEHGATVEVELEELSENTVKITITIDTSGLTEEQVDAAVADLEERMAERFKEAGINSADAKNAVGRIARAIRRAGA
B2: uchl1_122_7435 (protein)
chain: MITVEVLVTSSLSPAVLAIIKEYASRLLDNAEFELRRVDPGTLLLTVTGELKDVSDEEILAIRREAEERAAKDQTLTPNQRVSFGNALRRIARAVAKALA
B3: uchl1_122_7431 (protein)
chain: MKTVTVVVRKKDAPILIEIVREVAAEAGMKVEIEEEELSPNVVKLTITIDTTGLTEEQVEAAVEALERRVAEAMKETGSKSTDLRIAVGKIARAIRKAHA
B4: GBRAPL2_93_7423 (protein)
chain: MKVKVTVIELENGEVVRREERELSVEEAKELIRELLAEAIAAGNRVIIEIYDKETGWTFGYYAEDEEQAEKAYERTSEVLEDLAAEGKEVEVTITIERLE
B5: uchl1_122_7434 (protein)
chain: MITIEVDVSSSLSPEVLEIIKEFASRLLDNAEFEEEELSPGTRRLTITGELKDVSDEEILEIENEALERASKLQTLTPNERVSFGNALRRIARAVAKARA
B6: uchl1_122_7443 (protein)
chain: MLTIEVKVSSSLSERTLEILKKYAEKLLENPKFEVKELSPGTKLLTITGELKDVSDEEILEIRNEALEEAGKDQSITPNERVSFGNALRTISRQVARALA
B7: uchl1_122_7437 (protein)
chain: MITIEVLVSSSISEKVLEIIKKFASKLLKNPKFKIEQVSPGTLKITITGELKDVSEEEIREIYNEALEELGKLQDITPNEKVSANTALRKIARDVARARR
B8: uchl1_122_7441 (protein)
chain: MVTIEVEVSSSLSPEALAILAEAAAELLEDARVEVRELSPSTLLITITGRLKDLSPEEIREIENRALERLGRDQSLTPNQRVSAGNALRRLARQYARAKA
B9: uchl1_122_7451 (protein)
chain: SETVEVVGRRRDIELIAEAIKEVFEKFGVKVEVEIEELSPTTAKLTVTITVPPISDEELEALLAALEEAMRRLVEEEGVPRATAGLAYSRTARAVKRAAA
B10: uchl1_122_7445 (protein)
chain: MLTVEVLVSSSMSPEVLAILEEYASRLLDDLEVEREKVSPGTVLLTFRGRLKDVSEEEIRAIREEALARLAKLQDLTPNEKVSFGNALRRIERQVMRARR
B11: uchl1_122_7428 (protein)
chain: METVEVVGRRRAIEAFAEIVREVAAEHGIAVEVEIEELSPTTARLTITFDVPPISDEELAAFEEDLARRVAEAVRELGLSPAEFGIAYTKVVRAVRRANA
B12: uchl1_122_7453 (protein)
chain: TETVEVVGRRRDVEILAAVIREVFAAAGWTAEVTIEELSPTTARLVVTVTLPPASDEAVDALVAALEAAFREAVEKEGISRAFAGIAYTRVARAVRRAAA
B13: uchl1_122_7433 (protein)
chain: MITIEVEVTSSLSPEALAILKEYAARLLDNAEFKEEKLSPGTLLLTVTGELKDVTDEEILAIENEALERASKMQTLTPNQRVSFGNALRRIARAVAKALA
B14: uchl1_122_7446 (protein)
chain: MLTVEVLVSSSLSERVLEILEEYAAALLDNLEVEREEVSPGTRLLTFTGELKDVSEDEIRAIREEALARLAELQDLTPNEKVSFGNALRRIERQVMAARR
B15: uchl1_122_7444 (protein)
chain: MLTVEVLVSSSLSEEVLEILEEYASKLLEDLEVEKKKVSPGTILITFTGELKDVSEEEIREIREEALERLSKLQNLTPNEKVSFGNALRRIERQVMQAKK
B16: uchl1_122_7442 (protein)
chain: MLTIEVDVASSVSERTLEILKEYAEELLEDAEFSVEKKSPGTKLLTIKGKLKDVSDDEILEIENKALERAGKDQSITPNERVSFGNALRKIARQVARARA
B17: GBRAPL2_93_7424 (protein)
chain: NKVELIVKYLENGKLVKEEREVVSVEEAKAKIEELLKEAVENGEKVSIEIEDKDTGWVFGDYVENEEQAKKALERAKEILEDLAEEGKEVEVTIVIEKIT
B18: uchl1_122_7440 (protein)
chain: MITIEIEVSSSLSEKGLEILAEAAKKLLDNAKIEVKEKSPSTKLITITGELKDLSEEEILEIENEALEEAGKDQSLTPNQRVSFGNALRRLAIQYAKAKA
B19: uchl1_122_7429 (protein)
chain: MVRVEVVGRRRTVEALAEVIREVAARHGIDVRVEIEELSPTTARLVVDIRVPPMSDAALEAALADLERRAAELVERLGLSRAEVGIATTRIVRGIRRAAA
B20: uchl1_122_7426 (protein)
chain: METVEVVGRRETIEALAELIREVAAEHGIEVEVRIEELSPTTARLVVTIRVPPISDEELDALIADLEARAAALVEEKGLPRAEVGIATTKIIRAIRRAAA
B21: uchl1_122_7449 (protein)
chain: TETVEVVGRRADVEAIAATIRAVFASHGLTVDTTITELSPTTARLTVTVTLPPISDAQVAALEAALEAAMAALVEREGISRAFAGIATTRVIRAVRRAAA
B22: uchl1_122_7430 (protein)
chain: TVTVEAVGRRETMETLAAVITEVLTAAGLTVEVRIEELSPTTARLTVTISGAPLSDAEVDALIEELRRRAAEAVERLGLDRATVGLAVGRVERGVRRLAA
B23: uchl1_122_7447 (protein)
chain: TVTVEVVGRRADIEAIAAVIRAVFAAAGIKVDVEIEELSPTTAKLTVTITVPPVTDEQVDATIAALAAAMAALVEAEGISRALAGIAFTRVERALRRAAA
B24: uchl1_122_7427 (protein)
chain: TATVEVVGRRETIETIAEIIREVAAEHGLEVEVRIEELSPTTARLVVTVRVPPISDEELAAFERALEERMARAVEEKGLSRAEVGIATTKVIRAVRRANA
B25: uchl1_143_7454 (protein)
chain: GMVHMEVEVIHIEVSEEDTPEEIREKIMEAMKKAVEKGKAIRIIITVPPDANKRLMVNTTARRAAREFAQEYKDKLKYLEIYARDKETGKEDLIAEIINP
B26: uchl1_122_7439 (protein)
chain: MLTIEVDVTSSLSPEGLAILREYASELLDNPEFEEELVSPGTLRLTFTGELKDLTPEQIREIANRALARAGADQSLTPNERVSLGNAIRRIARQVARARA
B27: uchl1_122_7436 (protein)
chain: MITIEVLVTSSLSPEGLAIIKDYAAKLLKDAEFKEEEVSPGTLLLTITGELKDVSDEEILEIRREAEERASKNQNLTPNERVSFGNALRRIARAVAKAKA
B28: uchl1_122_7450 (protein)
chain: SETVEVVGRREALEAIAAAIREVLAAFGAEVEVRIEELSPNTARLTVTIRLPPISDARLAELLEALEAAMRRLVEERGVPAATAGLAYSRVARAIRRAAA
B29: GBRAPL2_93_7425 (protein)
chain: NEVKVTIKHLVDGELVKEEERTVSVEEAKELIKKKLEEAIAAGNKVIIEIDDEDTGWSFGDYVTDEEQAKKALERAKEILEDLAAEGKKVEVEIVIEKIT
B30: uchl1_122_7452 (protein)
chain: TETVEVVGRRKDIELIAAAIREVAAAAGWTADVEIEELSENTAKLTVTVTLPPVSDAAVDAAEAALEAAMRRLVEEEGLSRAFVGIATTRVIRAIRRAAA
B31: uchl1_122_7448 (protein)
chain: TVTVEVVGRREDIELIAAVIREVFAAAGIEVDVEIEELSPTTARLVVTIRAPPMTDAQVDATIAALAAAMARLVEEAGISRALAGIAFTRVERALRRAAA
B32: uchl1_122_7438 (protein)
chain: MLTIEVDVTSSLSPEGLEILKEYVSKLLDNPKFEEELVSPGTLRLIFTGELKDLTEEEIREIENEALEKAGANQSLTPNQRVSFGNAVRRIARQVAKARA

UCHL1, P09936, sequence (P09936 whole entry, looked up, the tested form may be a part): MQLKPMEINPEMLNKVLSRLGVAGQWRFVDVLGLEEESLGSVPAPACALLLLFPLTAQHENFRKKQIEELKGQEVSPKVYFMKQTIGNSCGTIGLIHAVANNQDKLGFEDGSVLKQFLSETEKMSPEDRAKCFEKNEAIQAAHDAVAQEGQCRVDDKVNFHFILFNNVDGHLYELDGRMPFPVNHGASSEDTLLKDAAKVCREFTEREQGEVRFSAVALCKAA
GABARAPL2, P60520, sequence (P60520 whole entry): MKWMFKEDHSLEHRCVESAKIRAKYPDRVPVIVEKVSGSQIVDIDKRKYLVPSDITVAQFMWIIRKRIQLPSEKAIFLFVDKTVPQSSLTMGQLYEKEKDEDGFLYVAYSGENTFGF

For one assay, the target named is UCHL1, P09936. As to the kind of experiment: median log2 fold change of GCK-ALFA target abundance (FLAG IP / Myc IP barcode read proportion) (log2 ratio); each designed protein is fused to an ALFA-tag nanobody in HEK293 cells to bring the named protein to FLAG-tagged glucokinase (GCK); Myc marks an untargeted standard; higher = target protein stabilised (more abundant). The note with it: target protein: 3xFLAG-MCP-GCK-ALFA reporter; HEK293 landing pad (RPLP). In a few lines:
(§1)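 Binders fused to an ALFA nanobody were recombined as a library into HEK293 landing-pad cells, which were induced with 2 μg mL^−1 doxycycline and then transfected to express a FLAG-tagged target and a Myc-tagged standard. After 48 h, circular RNA barcodes recovered by anti-FLAG and anti-Myc immunoprecipitation of lysates were reverse transcribed, amplified and sequenced. Each binder's target abundance is the median log2 ratio of FLAG to Myc barcode read proportions, from barcodes present at ≥10^−7 in both replicates, binders carrying ≥3 barcodes per replicate, a 10^−6 pseudocount and pooled replicates.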
With B1, the “median log2 fold change” value was determined as 0.325.

On to B2, for which the “median log2 fold change” value is -0.0374.

On to B3, for which the “median log2 fold change” value was -0.183.

Consider B5, for which the “median log2 fold change” value came to 0.213.

As for B6, the “median log2 fold change” value stood at 0.153.

As to B7, the “median log2 fold change” value is -0.0419.

Take B8: the “median log2 fold change” value was 0.185.

Take B9: the “median log2 fold change” value is -0.77.

In the case of B10, the “median log2 fold change” value was -0.026.

B11: the “median log2 fold change” value was -0.0204.

Consider B12, for which the “median log2 fold change” value was -0.0277.

As for B13, the “median log2 fold change” value amounted to 0.0352.

With B14, the “median log2 fold change” value was -0.238.

Regarding B15, the “median log2 fold change” value was found to be 0.0563.

Regarding B16, the “median log2 fold change” value is 0.271.

As to B18, the “median log2 fold change” value was 0.144.

For the molecule B19, the “median log2 fold change” value was found to be 0.096.

As to B20, the “median log2 fold change” value is 0.214.

Turning to B21, the “median log2 fold change” value was found to be 0.184.

B22: the “median log2 fold change” value is 0.13.

Turning to B23, the “median log2 fold change” value is -0.15.

As to B24, the “median log2 fold change” value is 0.284.

Turning to B25, the “median log2 fold change” value is -0.0697.

For B26, the “median log2 fold change” value turned out to be 0.0949.

In the case of B27, the “median log2 fold change” value is 0.0349.

With B28, the “median log2 fold change” value amounted to 0.143.

As for B30, the “median log2 fold change” value turned out to be 0.163.

Consider B31, for which the “median log2 fold change” value turned out to be 0.0437.

With B32, the “median log2 fold change” value was 0.324.

The next assay has as its target GABARAPL2, P60520. The assay is described as above. Particulars: target protein: 3xFLAG-MCP-GCK-ALFA reporter; HEK293 landing pad (RPLP). In a few lines: as §1
In the case of B4, the “median log2 fold change” value was -0.302.

Consider B17, for which the “median log2 fold change” value amounted to 0.137.

Turning to B29, the “median log2 fold change” value was -0.332.

(Values after the supplement of paper PMC12632987.)
